Measured values from the supplement of paper PMC10849652.
About 7,900 targets were measured; listed, in parts, are those with a hit and a random draw of the rest. About 0.6% of all pairs of compound and target were hits. Values without a mark were called inactive.

What follows are targets tested with Cc1ccc(NC(=O)c2ccc(CN3CC[C@H](N(C)C)C3)c(C(F)(F)F)c2)cc1Nc1nccc(-c2cncnc2)n1 [bafetinib] (assay: log2 fold change, soluble protein after heating vs DMSO (PISA); higher = thermal stabilisation; K562 cells, 10 uM, 30 min; active = over 0.2 and 3.5 SD of the protein, either way, in both replicates (recomputed)).
Method in brief: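 Soluble protein was quantified by TMTpro 16plex LC-MS/MS after channel sums were equalised. It was obtained as the supernatant after 21,000xg for 90 min from pooled aliquots of K562 cells (2×10^6 cells/mL, 10 μM compound, 30 min) heated for 3 min across 48°C-58°C and extracted in PBS with 0.5% NP-40 at 4°C. Thermal stability values are relative to control samples and come from duplicates. They are given as log2 fold changes.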

Sequence of UniProt P13807 (P13807 whole entry, looked up): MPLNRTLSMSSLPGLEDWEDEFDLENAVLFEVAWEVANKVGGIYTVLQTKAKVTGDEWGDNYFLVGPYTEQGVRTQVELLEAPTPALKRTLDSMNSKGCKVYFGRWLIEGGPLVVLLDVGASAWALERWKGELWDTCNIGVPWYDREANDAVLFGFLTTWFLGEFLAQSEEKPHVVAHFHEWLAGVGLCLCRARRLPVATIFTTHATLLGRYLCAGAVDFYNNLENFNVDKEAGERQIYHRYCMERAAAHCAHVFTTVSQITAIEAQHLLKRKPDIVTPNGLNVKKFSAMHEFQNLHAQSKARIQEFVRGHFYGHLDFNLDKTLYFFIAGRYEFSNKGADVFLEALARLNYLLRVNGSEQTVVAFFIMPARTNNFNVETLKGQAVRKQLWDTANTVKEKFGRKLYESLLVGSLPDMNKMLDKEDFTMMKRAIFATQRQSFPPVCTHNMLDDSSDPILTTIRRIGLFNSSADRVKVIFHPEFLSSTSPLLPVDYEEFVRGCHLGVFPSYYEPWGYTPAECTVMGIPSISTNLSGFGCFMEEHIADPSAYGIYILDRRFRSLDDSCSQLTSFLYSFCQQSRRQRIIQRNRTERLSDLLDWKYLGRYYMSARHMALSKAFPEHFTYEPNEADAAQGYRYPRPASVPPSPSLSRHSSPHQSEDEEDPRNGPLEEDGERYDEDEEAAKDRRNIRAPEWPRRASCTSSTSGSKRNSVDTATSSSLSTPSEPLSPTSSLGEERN
Sequence of UniProt Q06546 (Q06546 whole entry, looked up): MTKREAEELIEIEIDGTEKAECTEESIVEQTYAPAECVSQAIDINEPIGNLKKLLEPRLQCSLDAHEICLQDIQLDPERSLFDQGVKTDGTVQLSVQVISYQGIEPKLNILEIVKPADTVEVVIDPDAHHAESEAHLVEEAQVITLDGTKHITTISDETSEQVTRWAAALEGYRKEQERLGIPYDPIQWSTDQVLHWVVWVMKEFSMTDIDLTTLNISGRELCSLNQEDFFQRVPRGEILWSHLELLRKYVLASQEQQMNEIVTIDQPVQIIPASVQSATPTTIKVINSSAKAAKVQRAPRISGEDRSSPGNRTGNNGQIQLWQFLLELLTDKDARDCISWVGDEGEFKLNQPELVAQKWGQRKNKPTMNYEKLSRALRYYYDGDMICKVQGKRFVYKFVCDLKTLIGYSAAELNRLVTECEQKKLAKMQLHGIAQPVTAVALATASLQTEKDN
Sequence of UniProt Q9Y248 (Q9Y248 whole entry, looked up): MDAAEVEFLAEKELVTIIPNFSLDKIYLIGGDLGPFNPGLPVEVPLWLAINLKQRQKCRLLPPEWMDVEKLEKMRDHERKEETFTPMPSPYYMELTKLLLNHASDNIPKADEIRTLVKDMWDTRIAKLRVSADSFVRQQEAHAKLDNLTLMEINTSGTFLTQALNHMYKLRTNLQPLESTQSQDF
Sequence of UniProt Q969S8 (Q969S8 whole entry, looked up): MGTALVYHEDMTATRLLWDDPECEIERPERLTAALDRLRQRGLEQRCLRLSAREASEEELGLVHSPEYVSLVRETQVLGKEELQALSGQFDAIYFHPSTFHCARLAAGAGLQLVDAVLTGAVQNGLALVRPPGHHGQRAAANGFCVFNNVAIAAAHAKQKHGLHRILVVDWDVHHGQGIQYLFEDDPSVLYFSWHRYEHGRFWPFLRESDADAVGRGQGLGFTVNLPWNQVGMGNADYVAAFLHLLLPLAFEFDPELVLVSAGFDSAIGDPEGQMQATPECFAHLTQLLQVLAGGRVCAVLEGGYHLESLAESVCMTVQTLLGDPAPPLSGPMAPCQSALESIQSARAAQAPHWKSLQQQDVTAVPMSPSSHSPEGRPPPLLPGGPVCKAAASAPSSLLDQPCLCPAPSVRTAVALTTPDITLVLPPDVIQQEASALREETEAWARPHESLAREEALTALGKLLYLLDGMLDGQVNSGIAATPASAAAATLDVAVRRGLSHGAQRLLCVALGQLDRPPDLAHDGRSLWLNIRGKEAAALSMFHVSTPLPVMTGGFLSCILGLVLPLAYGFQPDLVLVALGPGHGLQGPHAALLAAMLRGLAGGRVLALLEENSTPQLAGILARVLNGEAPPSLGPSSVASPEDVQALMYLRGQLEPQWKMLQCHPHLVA
Sequence of UniProt Q00688 (Q00688 whole entry, looked up): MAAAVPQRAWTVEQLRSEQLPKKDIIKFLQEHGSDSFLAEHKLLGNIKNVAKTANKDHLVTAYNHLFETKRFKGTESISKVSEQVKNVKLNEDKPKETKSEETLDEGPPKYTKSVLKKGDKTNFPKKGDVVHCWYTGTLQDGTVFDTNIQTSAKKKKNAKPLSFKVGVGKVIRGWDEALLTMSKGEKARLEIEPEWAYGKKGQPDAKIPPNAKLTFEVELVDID
Sequence of UniProt P30711 (P30711 whole entry, looked up): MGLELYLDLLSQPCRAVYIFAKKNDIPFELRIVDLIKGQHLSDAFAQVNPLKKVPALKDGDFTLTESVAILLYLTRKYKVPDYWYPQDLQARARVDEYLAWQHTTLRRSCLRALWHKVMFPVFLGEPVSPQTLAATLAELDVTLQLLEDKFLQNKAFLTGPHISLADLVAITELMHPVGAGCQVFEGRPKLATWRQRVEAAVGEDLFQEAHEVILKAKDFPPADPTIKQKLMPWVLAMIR
Sequence of UniProt Q70Z53 (Q70Z53 whole entry, looked up): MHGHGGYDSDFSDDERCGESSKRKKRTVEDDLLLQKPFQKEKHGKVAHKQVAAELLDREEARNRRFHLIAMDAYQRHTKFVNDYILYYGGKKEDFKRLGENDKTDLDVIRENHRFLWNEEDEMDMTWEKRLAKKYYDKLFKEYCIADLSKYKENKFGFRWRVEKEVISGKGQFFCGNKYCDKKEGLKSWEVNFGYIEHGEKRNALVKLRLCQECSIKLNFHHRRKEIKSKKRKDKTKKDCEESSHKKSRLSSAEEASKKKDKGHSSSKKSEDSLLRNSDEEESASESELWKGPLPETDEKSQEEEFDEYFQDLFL
Sequence of UniProt Q02790 (Q02790 whole entry, looked up): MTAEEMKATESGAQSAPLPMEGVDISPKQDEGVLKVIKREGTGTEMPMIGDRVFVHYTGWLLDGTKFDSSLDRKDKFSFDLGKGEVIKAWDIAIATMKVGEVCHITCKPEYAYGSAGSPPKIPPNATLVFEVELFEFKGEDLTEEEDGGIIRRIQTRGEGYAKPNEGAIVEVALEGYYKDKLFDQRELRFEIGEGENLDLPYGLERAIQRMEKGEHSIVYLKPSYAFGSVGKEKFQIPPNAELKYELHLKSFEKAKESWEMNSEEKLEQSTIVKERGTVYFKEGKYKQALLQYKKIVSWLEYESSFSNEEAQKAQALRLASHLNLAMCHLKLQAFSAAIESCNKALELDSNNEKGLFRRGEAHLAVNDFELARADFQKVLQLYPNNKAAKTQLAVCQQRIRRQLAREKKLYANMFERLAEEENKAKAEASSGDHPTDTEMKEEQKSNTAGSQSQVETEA
Sequence of UniProt P36915 (P36915 whole entry, looked up): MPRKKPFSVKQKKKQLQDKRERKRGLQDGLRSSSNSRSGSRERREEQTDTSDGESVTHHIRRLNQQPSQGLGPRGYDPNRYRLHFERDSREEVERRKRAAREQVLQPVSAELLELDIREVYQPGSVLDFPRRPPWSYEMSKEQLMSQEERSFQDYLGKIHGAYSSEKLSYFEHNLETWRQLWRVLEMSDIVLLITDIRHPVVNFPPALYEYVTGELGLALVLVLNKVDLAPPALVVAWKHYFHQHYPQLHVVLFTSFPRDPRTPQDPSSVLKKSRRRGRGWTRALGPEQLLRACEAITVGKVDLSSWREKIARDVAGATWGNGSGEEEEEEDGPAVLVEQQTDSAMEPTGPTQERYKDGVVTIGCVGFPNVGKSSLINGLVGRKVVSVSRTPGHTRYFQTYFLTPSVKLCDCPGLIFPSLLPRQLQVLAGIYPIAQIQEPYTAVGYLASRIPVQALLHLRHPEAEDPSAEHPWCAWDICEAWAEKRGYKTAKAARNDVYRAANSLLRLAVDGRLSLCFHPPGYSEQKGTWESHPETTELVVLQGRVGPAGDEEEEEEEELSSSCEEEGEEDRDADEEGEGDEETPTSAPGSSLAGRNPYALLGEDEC
Sequence of UniProt O14893 (O14893 whole entry, looked up): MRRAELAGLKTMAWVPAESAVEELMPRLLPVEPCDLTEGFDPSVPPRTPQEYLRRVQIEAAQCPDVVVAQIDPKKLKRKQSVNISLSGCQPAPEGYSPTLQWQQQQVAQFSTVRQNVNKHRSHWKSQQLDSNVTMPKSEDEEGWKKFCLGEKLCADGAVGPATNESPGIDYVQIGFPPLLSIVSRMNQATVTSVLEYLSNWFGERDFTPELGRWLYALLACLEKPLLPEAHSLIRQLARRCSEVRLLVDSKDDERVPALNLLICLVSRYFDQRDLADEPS
Sequence of UniProt P07686 (P07686 whole entry, looked up): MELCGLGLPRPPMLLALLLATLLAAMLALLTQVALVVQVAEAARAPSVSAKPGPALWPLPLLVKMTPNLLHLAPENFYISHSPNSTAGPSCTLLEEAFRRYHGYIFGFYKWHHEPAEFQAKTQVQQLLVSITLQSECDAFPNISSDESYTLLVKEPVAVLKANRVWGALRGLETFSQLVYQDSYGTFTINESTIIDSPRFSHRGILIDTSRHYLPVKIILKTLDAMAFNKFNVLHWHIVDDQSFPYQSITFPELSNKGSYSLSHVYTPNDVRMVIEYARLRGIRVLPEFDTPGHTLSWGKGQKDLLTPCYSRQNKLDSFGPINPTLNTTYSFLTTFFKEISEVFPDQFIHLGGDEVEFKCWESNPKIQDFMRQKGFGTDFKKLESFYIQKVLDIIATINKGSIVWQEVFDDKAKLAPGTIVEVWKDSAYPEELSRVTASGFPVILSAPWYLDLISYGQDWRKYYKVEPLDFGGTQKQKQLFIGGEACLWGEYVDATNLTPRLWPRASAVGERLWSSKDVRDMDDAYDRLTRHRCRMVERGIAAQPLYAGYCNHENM
Sequence of UniProt Q8NB37 (Q8NB37 whole entry, looked up): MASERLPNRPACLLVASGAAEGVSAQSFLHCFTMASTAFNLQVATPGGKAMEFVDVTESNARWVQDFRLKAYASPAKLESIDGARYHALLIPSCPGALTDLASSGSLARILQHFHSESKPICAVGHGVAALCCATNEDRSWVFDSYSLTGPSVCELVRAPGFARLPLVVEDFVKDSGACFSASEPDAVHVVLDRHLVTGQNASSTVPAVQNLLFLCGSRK

Question: Which log2 fold change does the source give for GABPA (UniProt Q06546) here?
Answer: Its log2 fold change is -0.036.

Question: FRA10AC1 isoform 3 (UniProt Q70Z53) was tested. Which log2 fold change did it give?
Answer: The log2 fold change was -0.087.

Question: For GINS2 (UniProt Q9Y248), which log2 fold change is on record?
Answer: The log2 fold change was -0.025.

Question: GNAS (UniProt Q5JWF2) was tested. Which log2 fold change did it give?
Answer: Its log2 fold change is 0.129.

Question: For GYS1 (UniProt P13807), which log2 fold change is on record?
Answer: The log2 fold change was 0.107.

Question: HEXB (UniProt P07686) was tested. Which log2 fold change did it give?
Answer: The log2 fold change was -0.468 (active).

Question: With HDAC1 (UniProt Q13547) as the target, how does the log2 fold change read?
Answer: Its log2 fold change is 0.306.

Question: How did the log2 fold change turn out when FKBP4 (UniProt Q02790) was run?
Answer: Its log2 fold change is -0.014.

Question: For GATD1 (UniProt Q8NB37), which log2 fold change is on record?
Answer: The log2 fold change was 0.008.

Question: Which log2 fold change does the source give for GSTT1 (UniProt P30711) here?
Answer: Its log2 fold change is -0.019.

Question: Which log2 fold change does the source give for HDAC10 (UniProt Q969S8) here?
Answer: The log2 fold change was -0.255.

Question: How did the log2 fold change turn out when GPD1 (UniProt P21695) was run?
Answer: Its log2 fold change is -0.171.

Question: HDAC2 (UniProt Q92769) was tested. Which log2 fold change did it give?
Answer: The log2 fold change was 0.137.

Question: FKBP3 (UniProt Q00688) was tested. Which log2 fold change did it give?
Answer: Its log2 fold change is 0.014.

Question: Which log2 fold change does the source give for HDAC7 isoform 5 (UniProt Q8WUI4) here?
Answer: The log2 fold change was -0.023.

Question: For FBXO9 (UniProt Q9UK97), which log2 fold change is on record?
Answer: Its log2 fold change is 0.067.

Question: With GOPC (UniProt Q9HD26) as the target, how does the log2 fold change read?
Answer: The log2 fold change was 0.233.

Question: Which log2 fold change does the source give for GNL3 (UniProt Q9BVP2) here?
Answer: The log2 fold change was -0.038.

Question: GIGYF2 (UniProt Q6Y7W6) was tested. Which log2 fold change did it give?
Answer: The log2 fold change was -0.076.

Question: How did the log2 fold change turn out when GSTP1 (UniProt P09211) was run?
Answer: The log2 fold change was -0.061.

Question: With GNL1 (UniProt P36915) as the target, how does the log2 fold change read?
Answer: Its log2 fold change is -0.02.

Question: GTF3A (UniProt Q92664) was tested. Which log2 fold change did it give?
Answer: The log2 fold change was -0.113.

Question: Which log2 fold change does the source give for GEMIN2 (UniProt O14893) here?
Answer: The log2 fold change was -0.154.
